# Shown are actives, neighbours in structure and some others; about 6.9% of the full set was active somewhere.
# S-ASM inh = human S-ASM enzyme inhibition | actives 0.006% (n = 340,000) | AID 504937 | Potency, µM (series often up to 57.5 µM), without a hit: at the top dose activity change, negative = inhibition, actives largely listed as inhibitors | placental ASM, HMU-PC fluorogenic substrate, 60 min | P17405; also: potency is read from the fitted curve at half-maximal effect
# Target sequence (P17405 47-631 limits assumed): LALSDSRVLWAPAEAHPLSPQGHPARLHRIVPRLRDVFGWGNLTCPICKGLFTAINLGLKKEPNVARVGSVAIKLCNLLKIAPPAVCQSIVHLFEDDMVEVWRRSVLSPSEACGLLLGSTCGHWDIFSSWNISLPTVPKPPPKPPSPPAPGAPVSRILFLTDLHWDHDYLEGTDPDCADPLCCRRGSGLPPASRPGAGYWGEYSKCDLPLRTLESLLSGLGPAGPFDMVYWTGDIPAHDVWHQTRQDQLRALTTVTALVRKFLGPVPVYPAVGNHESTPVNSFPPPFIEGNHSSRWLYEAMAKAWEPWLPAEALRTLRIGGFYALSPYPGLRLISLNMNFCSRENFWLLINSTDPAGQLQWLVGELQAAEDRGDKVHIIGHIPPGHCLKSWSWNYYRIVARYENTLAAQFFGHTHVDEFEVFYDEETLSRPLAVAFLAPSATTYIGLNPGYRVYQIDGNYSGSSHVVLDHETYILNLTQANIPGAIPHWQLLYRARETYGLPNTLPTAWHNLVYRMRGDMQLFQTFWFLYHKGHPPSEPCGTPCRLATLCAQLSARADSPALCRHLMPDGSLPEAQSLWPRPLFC
#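 Fluorogenic HMU-PC substrate (9 uM final) is turned over by placental ASM in 60 min at 37 C after a 10 min compound preincubation. Reaction ended by alkaline stop (pH 10), with fluorescence read at 386/447 nm.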
# KB-3-1 cytotox = kills parental KB-3-1 adenocarcinoma cells; KB-3-1 viability, CellTiter-Glo ATP luminescence, 72 h; Potency, µM (highest dose often 46.1 µM), hits mostly cytotoxic; actives 1.4% (n = 400,000); AID 1347075; also: potency is read from the fitted curve at half-maximal effect; % is scaled to controls: 0 for no effect and ±100 for the full control effect; nearly all actives have a fitted effect of over 60% in size
#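 Parental KB-3-1 adenocarcinoma cells in phenol-red-free DMEM with 10% FBS were pin-treated with compounds at several concentrations, incubated 72 h at 37 °C, and viability read by CellTiter-Glo luminescence; concentration-effect curves were fitted after normalization.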
# MCF10A rerep = inducers of DNA re-replication in MCF 10A breast cells. MCF 10A DNA re-replication, Hoechst nuclear intensity, 48 h. Potency, µM (doses to about 46.1 µM), for inactives: at the highest dose activity, positive = re-replication, most hits filed as activators. actives 2.9% (n = 350,000); also: potency is read from the fitted curve at half-maximal effect; % of control where 0% means no effect; nearly all actives have a fitted effect of over 50% in size
# SW480 rereplic = inducers of DNA re-replication in SW480 colon cancer cells | SW480 DNA re-replication, Hoechst DNA content imaging, 48 h | Potency, µM (titrated, usually from 46.1 µM), for inactives: at the highest dose re-replication activation, usual class: activators | actives 1.8% (n = 340,000) | AID 624297; also: potency is read from the fitted curve at half-maximal effect; % of control where 0% means no effect; nearly all actives have a fitted effect of over 55% in size
#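 SW480 cells exposed to compounds for 48 hr at 37 C, 5% CO2, then Hoechst-stained 40 min. Nuclear DNA content imaged by fluorescence scanning (405 nm excitation, 500-530 nm emission); re-replication scored as increased high-intensity nuclei.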
# KB-V1 cytotox = KB-V1 MDR subline cytotoxicity; KB-V1 MDR cells viability, CellTiter-Glo, 72 h; AID 1347076; actives 3.4% (n = 400,000); Potency, µM (top dose mostly 46.1 µM), hits mostly cytotoxic; also: potency is read from the fitted curve at half-maximal effect; % is scaled to controls: 0 for no effect and ±100 for the full control effect; nearly all actives have a fitted effect of over 60% in size
#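 Drug-selected KB-V1 cells, grown in DMEM lacking phenol red with 10% FBS, receive compound titrations; after three days at 37 degrees C, surviving cell ATP is quantified by CellTiter-Glo luminescence and responses normalized and curve-fitted.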
# Giardia killer = kills Giardia lamblia. Giardia lamblia trophozoite viability. activity change, % at 7.66 µM, hits read low. actives 0.15% (n = 340,000). AID 540267; in the data active = activity change below about -80%; inconclusive = between about -30% and that limit;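 also: parasites exposed to compound for two days anaerobically before the ATP read; % is scaled to controls: 0 for no effect and ±100 for the full control effect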
#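 Killing of trophozoites was scored by loss of ATP luminescence after a 48 hrs anaerobic exposure to compounds at 37 deg C, using 100 cells per well.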
# * hit, by the source's call; i = inactive; ? = inconclusive; . = no result given; [ ] = another dose, or the depositor's remark. Unless noted, calls follow the shape of the dose curve; as a rule, active = well fitted curve in the direction sought with a large enough effect; inconclusive = small, poorly fitted or top-dose-only effect, or another doubt; inactive = no such curve, though single readings can be large; an effect the other way counts as inactive or inconclusive.
SMILES,S-ASM inh,KB-3-1 cytotox,MCF10A rerep,SW480 rereplic,KB-V1 cytotox,Giardia killer
CC(=O)Nc1cccc(-c2ccnc3c2CC(C)(C(=O)Nc2ccccc2)O3)c1 (centres undefined),.,i,.,.,i,.
CCn1cnc2cc(NS(=O)(=O)c3ccc(C)cc3)ccc21,0%,i,28%,-2%,i,7
CCOC(=O)c1ccc(N2CC3=C(C2=O)C(c2ccc(OC)cc2)NC(=O)N3C)cc1 (centres undefined),.,i,.,.,i,.
CCOC(=O)CNC(=O)C(Cc1ccccc1)NS(=O)(=O)c1cccs1 (centres undefined),-1%,i,21µM*,1%,i,-22
CC(=O)Nc1ccc(OC2=NS(=O)(=O)c3ccccc32)cc1,.,i,.,.,i,.
COC(=O)c1cc(=O)n(CCc2ccc(OC)c(OC)c2)c(=Nc2ccc(F)c(Cl)c2)s1,-19%,?,3.3µM*,6%,21µM*,-26
CS(=O)(=O)c1ccccc1C(=O)N(CCc1ccccc1)Cc1ccccc1,4%,i,14%,6%,?,10
O=C(NCc1ccco1)c1ccccc1NS(=O)(=O)c1ccc(Cl)s1,-1%,i,21%,-9%[9.22 µM],i,-6
COC(=O)[C@@H](Cc1c[nH]c2ccccc12)NCc1ccc(B(O)O)cc1,9%,i,-36%,1.2µM*,i,-4
Cc1cc(C)cc(NC(=O)CN2CCCN(S(=O)(=O)c3ccc(Br)s3)CC2)c1,-2%,?,12%,2%,2.9µM*,0
CCOC(=O)Nc1cccc(OCC(=O)Nc2ccccc2OCC)c1,0%,i,10%,-15%,6.5µM*,8
CSc1nc(NCc2ccccc2)c2c3c(sc2n1)CN(C)CC3,173%,i,23µM*,1%,?,4
Cc1ccc(NC(=O)C2CCN(c3nc4ccccc4nc3C(F)(F)F)CC2)cc1C,.,i,.,.,i,.
Cn1c(=O)c2c(nc(NCc3ccco3)n2C/C=C/c2ccccc2)n(C)c1=O,-15%,i,?,?,3.3µM*,12
COc1ccc(Nc2nc(-c3cccs3)nc3ccccc23)cc1,-19%,?,16µM*,2%,18µM*,-13
CCOc1ccc(S(=O)(=O)N2CCC(C(=O)N3CCN(c4ccccc4F)CC3)CC2)cc1C,-1%,.,?,18%,.,-2
Cc1cc2nn(-c3ccc(Cl)cc3)nc2cc1N,i,i,21µM*,23µM*,i,-11
CCN(CC)CCN(C(=O)/C=C/c1cccs1)c1nc2ccc(OC)cc2s1,-2%,i,0%,-1%,i,37
N#CCC(=O)Nc1ncc(Cc2ccccc2Cl)s1,-1%,i,15µM*,?,i,-5
COc1ccc(S(=O)(=O)N2CCCCCC2)cc1N(C)S(=O)(=O)c1ccc(Cl)cc1,1%,i,4%,0%,21µM*,10
COc1ccc(NC2=NC3(CCCCC3)N=C(N)N2)cc1,-1%,i,0%,-2%[9.22 µM],i,-21
COc1cccc(N2CCN(Cc3nnnn3C3CCCCC3)CC2)c1,2%,i,0%,1%,23µM*,17
Cc1ccc2nc(SCC(=O)c3c(C)[nH]c4ccccc34)[nH]c2c1,?,i,13µM*,9%,?,0
CCc1cc(=O)n2[nH]c(-c3ccccc3)c(-c3ccccc3)c2n1,2%,?,?,21µM*,i,-6
O=C(Nc1ccc(F)cc1F)c1ccc2c(c1)[nH]c(=O)n2Cc1ccc(F)cc1,1%,i,5.8µM*,-42%,i,-14
SMILES,S-ASM inh,KB-3-1 cytotox,MCF10A rerep,SW480 rereplic,KB-V1 cytotox,Giardia killer
Cc1ccc2nc(-c3sc4nc(C)cc(C)c4c3N)[nH]c2c1,431%,?,10µM*,12µM*,?,-20
COc1ccc(-c2ccc(NS(=O)(=O)c3ccc(C(C)=O)cc3)cc2)nn1,.,i,.,.,i,.
CCOc1ccc(NC(=O)C(=O)NCCc2ccccc2)cc1,.,i,.,.,?,.
COc1cc(/C=C2\NC(=O)NC2=O)cc(Br)c1OC,-2%,?,-15%,0%,5.8µM*,10
CCOC(=O)C1=CCN(S(=O)(=O)c2cccc(Cl)c2)C1c1cccc(F)c1 (centres undefined),.,i,.,.,?,.
CCOC(=O)C1CCCN(C(=O)c2cccc(S(=O)(=O)N(C)c3ccc(OC)cc3)c2)C1 (centres undefined),-3%,i,8%,-5%,?,-5
Cc1cc(C)c(C#N)c(SCc2nnc(-c3ccccc3[N+](=O)[O-])o2)n1,-3%,i,3%,-5%,?,-27
O=C(N/N=C/c1cc(Cl)ccc1O)c1ccccc1Br,-5%,?,12%,6.5µM*,?,13
COc1ccccc1C(=O)n1nc(-c2ccccc2)nc1NCc1ccco1,-3%,i,-4%,-8%,?,10
COc1cc(-c2noc(-c3ccc(NCCc4ccccc4)c([N+](=O)[O-])c3)n2)cc(OC)c1OC,.,i,.,.,?,.
CCc1ccc(-c2cc3c(=O)n(CC(=O)NCCN4CCCCC4C)nc(C)n3n2)cc1 (centres undefined),-2%,?,?,18µM*,i,1
CCS(=O)(=O)c1ncc(N(Cc2ccco2)Cc2ccccc2F)c(C(=O)Nc2cccc(Cl)c2)n1,.,i,.,.,i,.
Cc1ccccc1CNCCSc1nnnn1-c1ccccc1,.,i,.,.,i,.
CCCCCCCCN1[C@@H](CC(=O)OC)c2ccc(/C=C/C(=O)OC)cc2S1(=O)=O,.,i,.,.,i,.
CSc1ccc(CCNC(=O)Cn2ncc3c(=O)oc4ccc(C)cc4c32)cc1,.,i,.,.,i,.
CC(C)(C)c1ccc(C(=O)Nc2ccc(S(=O)(=O)Nc3cnc4ccccc4n3)cc2)cc1,102%,i,?,11%,i,-18
CC1(C)CC(=O)C(N=Nc2ccc(-c3ccccc3)cc2)=C(O)C1,-13%,i,0.73µM*,-61%,i,1
